Source: PubChem BioAssay (National Center for Advancing Translational Sciences (NCATS))
Only some compounds are listed: those with a hit (about 19% of all), similar ones and a draw of the others.
Lassa entry inh: Lassa virus entry inhibition. Lassa virus pseudotype entry inhibition, cell reporter. Potency, µM (doses to about 37.9 µM), for inactives: at the top dose activity change, negative = inhibition, actives largely listed as inhibitors. 1.2% of 300,000 active; calls by dose curve; tested in HEK293 cells; note: potency is the fitted concentration of half-maximal effect; % is set by controls: 0 for no effect and ±100 for the full control effect; nearly all actives have a fitted effect of over 50% in size
Cycloheximide cs: counter-screen hit for Shiga toxin inhibitors, cycloheximide; cell reporter, cycloheximide protein synthesis inhibition counterscreen; AID 2314; max response, %; 12% of 300,000 active; in the data active = max response mostly above about 13%, no sharp cut-off; inactive = mostly below about 14%; note: read at 38.3 µM for the half of the compounds with a filed dose; 0% is about no effect
Pf growth 96h: P. falciparum growth inhibition at 96 hours | AID 504834 | 6.9% of 320,000 active | Potency, µM (highest dose often 28.7 µM), for the others: at the top dose activity change, negative = inhibition, actives largely listed as inhibitors | P. falciparum luciferase reporter growth, 96 h; note: potency is the fitted concentration of half-maximal effect; % is set by controls: 0 for no effect and ±100 for the full control effect
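P. falciparum expressing integrated firefly luciferase, in erythrocytes at 2% hematocrit, 0.05% parasitemia, incubated with compounds 96 h at 37 C, 5% CO2. Growth inhibition read as loss of luminescence; two-generation exposure targets delayed-death apicoplast inhibitors.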
MARV entry inh: Marburg virus entry inhibition | Potency, µM (doses to about 37.8 µM), for inactives: top-dose activity change, negative = inhibition, actives largely listed as inhibitors | Marburg virus pseudotyped entry inhibition, cell reporter | 1.8% of 300,000 active | AID 540276; calls by dose curve; tested in HEK293 cells; note: potency is the fitted concentration of half-maximal effect; % is set by controls: 0 for no effect and ±100 for the full control effect
Shiga inhibitor: blocks Shiga toxin action in Vero cells; Vero cells, Shiga toxin protein synthesis inhibition reporter; inhibition, % at 38.7 µM; 9.2% of 290,000 active; AID 2315; in the data active = inhibition mostly above about 28%, no sharp cut-off; inactive = mostly below about 43%; note: 0% is about no effect
Pf growth 48h: P. falciparum growth inhibition at 48 hours (one generation); Potency, µM (titrated, usually from 28.7 µM), inactives show at the highest dose activity change, negative = inhibition, most hits filed as inhibitors; 5.9% of 310,000 active; P. falciparum luciferase growth in erythrocytes, 48 h; note: potency is the fitted concentration of half-maximal effect; % is set by controls: 0 for no effect and ±100 for the full control effect
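Luciferase-expressing parasites in RBCs, 2% Hct / 0.1% parasitemia final; RPMI 1640 + 0.5% Albumax; 37 C, 5% CO2, one generation; luminescence read-out, lower signal = inhibition.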
* marks the source's active call; other numbers are inactive results; ? = inconclusive; . = no result shown; [ ] = remark or other dose. Unless noted, calls come from the whole dose curve; as a rule, active = well fitted inhibition curve with a large enough effect; inconclusive = small, poorly fitted or top-dose-only effect, or another doubt; inactive = no such curve, though single readings can be large or run the other way.

SMILES	Lassa entry inh	Cycloheximide cs	Pf growth 96h	MARV entry inh	Shiga inhibitor	Pf growth 48h
CCOC(=O)c1c(NC(=O)COC(=O)c2nc(Cl)ccc2Cl)sc(C(=O)N(C)C)c1C	4.8%	.	12.0%	25.0%	.	4.4%
NC(=O)C1CCN(C(=O)/C=C/c2cccc(Br)c2)CC1	-8.0%	-1.7	69.8%	14.1%[46.1 µM]	16.5	20.9%
COC(=O)C1CC(O)CN1S(=O)(=O)c1ccc2ccccc2c1 (stereo not given)	.	.	0.5%	.	.	-21.7%
COc1ccc(/C(N)=N/OC(=O)Cc2cccs2)cc1	?	44.4*	31.6%	?	113.3*	132.7%
Oc1cc2c(cc1CN1CCN(c3ccccc3F)CC1)OCO2	15.8%	-0.8	?	14.6%[46.1 µM]	13.8	9.28µM*
COc1cccc(OC)c1OCCCOc1cccc2cccnc12	?	21.4*	?	?	126.8*	?
COc1ccccc1CNC(=O)CN1C(=O)c2ccccc2S1(=O)=O	1.4%[46.1 µM]	14.9	-5.6%	-19.7%[46.1 µM]	-1.3	8.5%
COc1ccccc1C(OC(=O)c1ccco1)C(=O)NC(C)(C)C (stereo not given)	16.8%	8.4	.	17.9%	-11.2	6.1%
N/C(=N\OC(=O)/C=C/c1ccccc1)c1cccnc1	.	32.2*	-4.7%	.	70.0*	?
CC(=O)n1c2c(c3ccccc31)OC(N)=C(C#N)C2c1cccc(Cl)c1Cl (stereo not given)	.	-0.1	-24.4%	5.1%	-4.8	-17.0%
COc1ccc(N(CC(=O)N2CCCC2)S(C)(=O)=O)cc1	29.6%	1.3	-3.2%	4.6%	-8.8	38.1%
Cc1ccc(C2=NCC(=O)Nc3ccc(Br)cc32)cc1	-11.1%	0.7	199.6%	-10.4%	.	6.8%
CC[C@@]12C(=O)N(c3ccccc3)C(=O)N1[C@H](c1ccc(OC)cc1)[C@@H]1C(=O)N(C(C)(C)C)C(=O)[C@@H]12	.	.	46.5%	.	.	-3.8%
COc1cccc(C(=O)NCC(=O)N2CCC(C)CC2)c1	?	24.7*	73.9%	17.6%	34.9	75.5%
C[n+]1ccccc1/C=C/c1ccccc1Cl	2.3%[46.1 µM]	2.1	?	-2.4%[46.1 µM]	-2.0	1.47µM*
C=CCNC(=O)c1ccc(N(Cc2ccccc2)S(C)(=O)=O)cc1	.	1.4	-12.9%	.	-6.5	14.4%
O=C(CCN1CCCCC1)Nc1cccc(Cl)c1	0.9%	-1.7	?	11.5%	-16.9	.
C[C@H](NC(=O)OCc1ccccc1)C(=O)N[C@@H](Cc1c[nH]c2ccccc12)C(=O)O	.	.	?	.	.	18.9%
CCCSC1=NC2(CCN(C(=O)NC3CCCCC3)CC2)N=C1c1ccc(OC)cc1	-28.0%[46.1 µM]	.	.	.	.	.
Cc1c(Cl)cccc1-n1c(SCC(=O)NCc2cccs2)nnc1-c1ccncc1	?	-0.9	?	0.6%	18.0	?
CNC(=O)[C@H](Cc1c[nH]c2ccccc12)NC(=O)[C@@H](CC(=O)NO)CC(C)C	.	.	10.7%	.	.	3.79µM*
Cn1c(=O)n(CC(=O)Nc2ccccc2)c2ccccc21	0.1%	-0.7	?	2.0%	-6.2	1.3%
Cn1c(=O)c(C(=O)COC(=O)c2cc(C(F)(F)F)nc3ccccc23)c(N)n(Cc2ccccc2)c1=O	3.4%	-4.6	?	-13.9%	-10.4	11.7µM*
Cc1cc2[nH]c3ccccc3c2c(C)n1	-5.9%	35.7*	2.08µM*	?	37.4*	6.57µM*
Cc1cc(C)n(CC(O)Cn2c3ccccc3c3ccccc32)c(=O)n1 (stereo not given)	-3.9%	-1.7	?	11.2%	-14.9	.
SMILES	Lassa entry inh	Cycloheximide cs	Pf growth 96h	MARV entry inh	Shiga inhibitor	Pf growth 48h
CCOC(=O)c1ccc(N2C(=O)C[C@@H](Sc3nnc(C)s3)C2=O)cc1	.	.	.	8.4%	.	.
C=C(C)CN(CC)C(=O)CSc1ccc(S(=O)(=O)N2CCN(C)CC2)cn1	3.2%	.	?	?	.	10.4µM*
Cn1c(C(=O)N2CCCC(C(=O)O)C2)cc2sccc21 (stereo not given)	11.5%	-5.9	?	-0.4%	-10.9	.
Oc1ccccc1-c1nnc(COc2ccc(Cl)cc2Cl)o1	.	44.8*	20.3%	.	74.0*	32.9%
CCOC(=O)c1sc(NC(=O)c2ccccc2)cc1C	?	69.6*	?	?	121.8*	.
CCOC(=O)C1CN(c2cc3c(cc2F)c(=O)c(C(=O)O)cn3CC)OC1C(=O)OCC (stereo not given)	-5.7%	1.6	-26.6%	11.2%	-8.8	?
CCOC(=O)c1c(-c2ccccc2Cl)csc1NC(=O)c1cc(S(=O)(=O)N2CCOCC2)ccc1C	?	-2.0	?	?	-8.0	14.7µM*
COc1ccc(C(=O)Nc2sc(C)c(C)c2CN2CC(C)OC(C)C2)cc1 (stereo not given)	?	30.8*	48.0%	?	67.6*	42.1%
CC(=O)NCCn1c(SCC(=O)NCCc2ccc(S(N)(=O)=O)cc2)nc2ccccc2c1=O	-10.1%[46.1 µM]	-1.9	-2.9%	3.7%[46.1 µM]	-2.2	-4.5%
CCN(CC)c1cc(C)c2cc(NC(=O)c3ccccc3F)ccc2n1	.	16.3*	?	-4.2%	22.0	10.4µM*
O=C(CNC(=O)c1ccc(Cl)cc1Cl)NCC1CCCO1 (stereo not given)	3.6%	-2.3	33.7%	-23.3%[46.1 µM]	-5.0	26.7%
Clc1cccc2c3c([nH]c12)CCNC3	-0.9%	-1.0	0.586µM*	-25.0%	-5.0	12.6%
COc1ccc(/C=C/C(=O)N(C)CC(=O)Nc2cccc(F)c2)cc1S(=O)(=O)N1CCCCC1	-29.0%	.	0.0%	?	.	?
O=C(C1CC(c2ccccc2O)=NO1)N1CCc2ccccc2C1 (stereo not given)	18.7%	21.7	10.1%	9.8%	21.3	.
COc1ccc(NC(=O)C2=CC(c3ccc(C)cc3)=NS(=O)(=O)N2C)cc1OC	.	-1.0	28.3%	.	-3.5	-3.0%
NC(=O)C1CCN(Cc2ccc(OCc3ccccc3)cc2)CC1	-15.7%	25.0*	92.3%	-30.3%	54.3*	104.9%
O=c1c2oc3nc4c(cc3c2ncn1CCCc1ccccc1)CCCC4	?	19.8*	?	?	70.0*	?
Cc1ccc(/C(=N/Nc2ncnc3ccccc23)C(=O)O)cc1	-2.4%	79.6*	-5.5%	-24.8%[46.1 µM]	93.3*	76.0%
CC1CCCCN1C(=O)CNCc1ccc(F)cc1 (stereo not given)	?	17.4	32.0%	27.8%	56.6	34.6%
Cc1cc(C)n(C(N)=NC(=O)c2ccc([N+](=O)[O-])cc2)n1	.	28.4*	145.8%	.	40.4*	236.8%
CC1=C(C)CC(C(=O)NNC(=O)c2cccc(Cl)c2)C(C(=O)O)C1 (stereo not given)	3.0%	37.2*	3.0%	4.7%	50.4*	11.1%
O=C(Cn1cnc2ccccc2c1=O)c1ccccc1	9.2%	38.8*	32.9%	4.3%	78.4*	46.8%
COc1ccc(NC(=O)c2cc(-c3cc(OC)c(OC)c(OC)c3)nc3ccccc23)cc1OC	?	7.6	?	?	19.0	13.1µM*
COC(=O)c1sccc1NC(=O)Nc1ccc(F)cc1F	22.2%[46.1 µM]	9.7	11.7µM*	?	-7.7	-1.9%
